Screening results as filed in PubChem.
This is a sample that favours compounds with a hit; in the whole collection about 0.9% have one here.
APE1 inh: qHTS Assay for Inhibitors of the Human Apurinic/apyrimidinic Endonuclease 1 (APE1). DNA repair nuclease/redox regulator APEX1 (Homo sapiens), P27695. recombinant APE1, TAMRA/BHQ-2 abasic DNA cleavage fluorescence. Potency, µM (titrated, usually from 65.8 µM), for inactives: at the top dose activity change, negative = inhibition, actives largely listed as inhibitors. actives 0.35% (n = 350,000). AID 2517, 2012;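 note: plate controls were vehicle for no effect and reference inhibitor for full effect; nearly all actives have a fitted effect of over 55% in size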
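APE1 at 0.75 nM final was preincubated with compound 15 min at room temperature, then 50 nM double-stranded THF abasic-site substrate (5'-TAMRA/3'-BHQ-2) was added. Fluorescence (ex 525/em 598 nm) was read kinetically; third-minus-first read gave activity.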
TRb SRC2 PPI: qHTS for Inhibitors of the Interaction of Thyroid Hormone Receptor and Steroid Receptor Coregulator 2; Potency, µM (top dose mostly 106 µM), for inactives: at the top dose activity change, negative = inhibition, usual class: inhibitors; actives 0.065% (n = 280,000); TRbeta-SRC2 peptide binding, fluorescence polarization; receptor liganded with 1 µM T3;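 note: plate controls were bound peptide for no effect and peptide without receptor for full effect; nearly all actives have a fitted effect of over 50% in size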
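Binding of a 20-amino-acid Texas Red SRC2 peptide (20 nM) to TRb ligand-binding domain (0.6 uM) with agonist T3 at 1 uM was followed by fluorescence polarization after a 5 hr room-temperature incubation.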
TR SRC2 fluor cs: Total Fluorescence Counterscreen for Inhibitors of the Interaction of Thyroid Hormone Receptor and Steroid Receptor Coregulator 2. Potency, µM (series often up to 106 µM), for inactives: at the top dose fluorescence change, negative = quenching. AID 1479, 2009. TRb/SRC2 Texas Red total fluorescence interference. actives 0.29% (n = 280,000); active = well fitted curve in either direction with a large enough effect; inconclusive = small, poorly fitted or top-dose-only effect
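Flags fluorescent or light-absorbing compounds by total fluorescence, S + 2P, at 555 nm excitation and 632 nm emission. Mixture: 20 nM Texas Red SRC2 peptide, 0.6 uM human TRb LBD, 1 uM T3, 5% DMSO; compound exposure 5 h at ambient temperature.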
BLM inh: qHTS Assay for Inhibitors of Bloom's syndrome helicase (BLM). RecQ-like DNA helicase BLM (Homo sapiens), P54132. recombinant BLM DNA unwinding, fluorescence dequenching. Potency, µM (doses to about 56.1 µM), for inactives: at the top dose activity change, negative = inhibition, usual class: inhibitors. actives 0.2% (n = 350,000);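 note: plate controls were vehicle for no effect and no enzyme for full effect; nearly all actives have a fitted effect of over 35% in size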
RECQ1 inh-1: qHTS Assay for Inhibitors of RecQ-Like Dna Helicase 1 (RECQ1); Potency, µM (doses to about 57.3 µM), for inactives: at the highest dose activity, negative = inhibition, hits mostly inhibitors; RECQ1 DNA unwinding, red fluorescence kinetic read; AID 2549, 2010; ATP-dependent DNA helicase Q1 (Homo sapiens), P46063; actives 0.54% (n = 240,000);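 note: plate controls were vehicle for no effect and no enzyme for full effect; nearly all actives have a fitted effect of over 30% in size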
Target sequence (P46063 whole entry, looked up): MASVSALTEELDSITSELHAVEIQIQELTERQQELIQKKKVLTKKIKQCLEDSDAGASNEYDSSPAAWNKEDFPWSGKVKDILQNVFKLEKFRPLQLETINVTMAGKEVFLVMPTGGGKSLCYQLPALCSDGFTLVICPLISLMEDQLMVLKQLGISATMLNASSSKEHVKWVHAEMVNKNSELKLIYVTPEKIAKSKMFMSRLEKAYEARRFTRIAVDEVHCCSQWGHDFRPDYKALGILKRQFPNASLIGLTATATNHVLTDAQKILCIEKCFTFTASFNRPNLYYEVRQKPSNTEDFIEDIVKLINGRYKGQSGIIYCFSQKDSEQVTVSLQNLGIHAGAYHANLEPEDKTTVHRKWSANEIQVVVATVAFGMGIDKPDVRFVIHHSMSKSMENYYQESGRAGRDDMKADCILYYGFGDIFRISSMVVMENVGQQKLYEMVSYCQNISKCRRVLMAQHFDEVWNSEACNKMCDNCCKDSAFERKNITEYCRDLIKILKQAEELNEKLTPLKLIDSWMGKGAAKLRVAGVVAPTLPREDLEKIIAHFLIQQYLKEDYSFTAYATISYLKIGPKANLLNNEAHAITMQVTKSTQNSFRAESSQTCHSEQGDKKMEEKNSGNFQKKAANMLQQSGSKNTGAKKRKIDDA
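50 nM RECQ1T1 preincubated 15 min with compound in Tris pH 8.0 buffer with MgCl2, DTT, Tween-20 and 2.5 ug/ml poly(dI-dC); started with 200 nM TAMRA/BHQ-2 forked duplex and 2 mM ATP. Unwinding read as fluorescence (525/598 nm), two reads 2 h apart.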
RGS12 GoLoco inh: qHTS Assay for Inhibitors of RGS12 GoLoco Motif Activity (Red Fluorophore) | actives 0.44% (n = 230,000) | Gai1:RGS12 GoLoco peptide FP, rhodamine, 10 min | Potency, µM (top dose mostly 61.6 µM), for the others: at the highest dose activity, negative = inhibition, most hits filed as inhibitors | AID 880, 2007; active = well fitted inhibition curve with a large enough effect, not every such curve was filed as active; inactive = no such curve, though single readings can be large or run the other way; note: nearly all actives have a fitted effect of over 30% in size
RECQ1 conf: Confirmation qHTS Assay for Inhibitors of RecQ-Like Dna Helicase 1 (RECQ1); shares compounds with RECQ1 inh-1; RECQ1 helicase DNA unwinding, fluorescence; Potency, µM (titrated, usually from 229 µM), without a hit: at the highest dose activity change, negative = inhibition, usual class: inhibitors; actives 28% (n = 610); AID 2708, 2010; note: nearly all actives have a fitted effect of over 45% in size
ADP FP counter: Counterscreen for RECQ1 Inhibitors: ADP Fluorescence Polarization Displacement Assay; ADP fluorescence polarization displacement counterscreen; actives 27% (n = 530); Potency, µM (titrated, usually from 228 µM), for the others: at the top dose activity change, negative = inhibition, usual class: inhibitors; shares compounds with RECQ1 inh-1; AID 2711, 2010; note: nearly all actives have a fitted effect of over 45% in size
RECQ1 inh-2: Confirmation qHTS Assay for Inhibitors of RecQ-Like Dna Helicase 1 (RECQ1) - Round 2 Cherry Picks | shares compounds with RECQ1 inh-1 | recombinant RECQ1 DNA unwinding, red fluorescence | Potency, µM (doses to about 119 µM), for inactives: at the top dose activity, negative = inhibition, actives largely listed as inhibitors | actives 15% (n = 1,100); note: nearly all actives have a fitted effect of over 50% in size
* hit, by the source's call; i = inactive; ? = inconclusive; nt = no result shown; [ ] = dose if it differs, or a comment. Unless noted, calls come from the whole dose curve; as a rule, active = well fitted curve in the direction sought with a large enough effect; inconclusive = small, poorly fitted or top-dose-only effect, or another doubt; inactive = no such curve, though single readings can be large; an effect the other way counts as inactive or inconclusive. Unless noted, % is set by controls: 0 for no effect and ±100 for the full control effect; potency is the fitted concentration of half-maximal effect.

SMILES | APE1 inh | TRb SRC2 PPI | TR SRC2 fluor cs | BLM inh | RECQ1 inh-1 | RGS12 GoLoco inh | RECQ1 inh-2 | others
Cc1ccc(C2=NN=C(NC(=O)CSc3nnc4c5ccccc5n(C)c4n3)SC2)cc1 | 15% | 4% | -5% | -17% | 11µM* | -5% | nt | RECQ1 conf=-2%[114 µM]
C=C(C)C(=O)OCC(CC)(COC(=O)C(=C)C)COC(=O)C(=C)C | nt | 8%[201 µM] | -1%[201 µM] | nt | nt | nt | nt
c1ccc2c(C3CCO3)cccc2c1 (stereo unspecified) | 46% | nt | nt | nt | nt | nt | nt
COCCNC(=O)c1onc(CSc2cc(C)cc(C)c2)c1C(=O)O | 1% | -2% | 0% | -3% | i | 4% | nt | RECQ1 conf=0%;ADP FP counter=1%
COc1ccc(-c2nn(-c3ccccc3)cc2/C=C/C(=O)O)cc1[N+](=O)[O-] | -9% | 21% | -23% | 10% | ? | 21% | -5%
Cc1cccc(CC(=O)N2CC(=O)Nc3ccc(C)cc3C2c2ccc(F)cc2)c1 (stereo unspecified) | nt | 7% | 0% | -3% | nt | nt | nt
O=C(NC1CCCC1)c1ccc2nc(-c3ccco3)c(-c3ccco3)nc2c1 | ? | 1% | -6% | ? | ? | nt | -21%
COc1ccc(/C=C2\SC(=Nc3ccccc3)NC2=O)cc1 | -18% | nt | nt | -5% | nt | nt | nt
CC(C)CNc1nc(C#N)nc(Nc2ccccc2)n1 | 1% | nt | nt | -11% | -8% | nt | nt
CC(C)C(=O)Nc1ccc(-c2ccc3nncn3n2)cc1 | -1% | 5% | -1% | -1% | i | 6% | nt
CN1CCc2c(sc3c2C(=O)NC(c2ccccc2)N3)C1 (stereo unspecified) | 2% | -14% | 16% | -10% | -8% | 25% | nt
Cc1sc2ccccc2[n+]1CCC(=O)O | nt | nt | nt | nt | nt | 4%[14.2 µM] | nt
c1ccc(-c2ccc(-c3ccccc3)cc2)cc1 | nt | 5%[201 µM] | 1%[201 µM] | nt | nt | nt | nt
COc1ccc(Nc2ccccc2N)cc1 | -5% | 1% | ? | -24% | 22µM* | 142% | 45µM*
COc1cc(OC)cc(C(=O)NNC(=O)c2ccc(S(=O)(=O)N3CC(C)OC(C)C3)cc2)c1 (stereo unspecified) | -12% | -6% | 1% | 1% | 0% | 4% | nt | RECQ1 conf=10%;ADP FP counter=-1%
CCCCCCCCCCCCCCC | nt | 5%[201 µM] | -1%[201 µM] | nt | nt | nt | nt
COc1ccc(CCN2C(=O)c3[nH]nc(-c4ccccc4O)c3C2c2ccccc2)cc1 (stereo unspecified) | nt | -6% | 2% | -6% | nt | nt | nt
O=C(N=C1SCC(=O)N1c1ccccc1Cl)c1ccco1 | -5% | 28% | ? | -3% | 18µM* | 141% | ? | RECQ1 conf=14%[114 µM];ADP FP counter=132%[91.9 µM]
Cc1c(N=C2C=C(Br)C(=O)C(Br)=C2)c(=O)n(-c2ccccc2)n1C | 8.9µM* | 1% | 1% | -24% | 22µM* | -3% | nt | RECQ1 conf=24%[114 µM]
O=C(Cn1cnc2scc(-c3cccc([N+](=O)[O-])c3)c2c1=O)NCc1ccco1 | ? | 0% | -2% | -25% | 25µM* | 11% | ?
Cc1ccc(S(=O)(=O)NCC(=O)N(CC(=O)NCC2CCCO2)Cc2ccccc2)cc1 (stereo unspecified) | -2% | -4% | 0% | -1% | i | 9% | nt
CC(C)(C)n1ncc2c(=O)n(Cc3ccc(F)cc3F)cnc21 | -2% | nt | nt | nt | nt | nt | nt
CNc1ccncc1S(=O)(=O)NC | -2% | 2% | -3% | 1% | -20% | -8% | nt
Cc1ccc(NCN2C(=O)C3C4C=CC(C4)C3C2=O)cc1 (stereo unspecified) | 3% | -7% | -1% | 2% | i | 8% | nt
CCC(C)(C)C1CCC(O)CC1 (stereo unspecified) | nt | 1%[201 µM] | 1%[201 µM] | nt | nt | nt | nt
NS(=O)(=O)c1ccc(CCNC(=O)CSc2nc3ccsc3c(=O)n2CCCCCC(=O)O)cc1 | 13% | -2% | -3% | -8% | -1% | 2% | nt | RECQ1 conf=14%;ADP FP counter=-8%
Cc1c(C(=O)NCc2ccc3c(c2)cc(C)n3C)cccc1[N+](=O)[O-] | ? | ? | ? | -6% | ? | -6% | -9%
O=C(OCc1nnc(-c2ccccc2)o1)c1ccc(S(=O)(=O)NCc2ccco2)cc1 | ? | -11% | -1% | -12% | 40µM* | 1% | ?
NC(=Nc1ccc(Cl)cc1)c1ccccc1 | -3% | 4% | -2% | -4% | -7% | -3% | nt
Cn1nc(C(=O)Nc2nc3ccccc3[nH]2)c2ccccc2c1=O | 2% | 5% | 2% | -15% | ? | 20% | ?
